Measurements reported in the supplement of paper PMC10849652.
Of roughly 7,900 targets only a part is listed; those with a hit were picked by preference. About 0.6% of all pairs of compound and target were hits.

compound: C1=CC=C(C=C1)C2=NC(=C(N2)C3=CC=NC=C3)C4=CC(=C(C=C4)Cl)O; assay: log2 fold change, soluble protein after heating vs DMSO (PISA); higher = thermal stabilisation; K562 cells, 10 uM, 30 min; active = over 0.2 and 3.5 SD of the protein, either way, in both replicates (recomputed)
In short: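 K562 cells at 2×10^6 cells/mL were treated for 30 min with 10 μM compound, and aliquots were heated for 3 min over 48°C-58°C before pooling. Extraction used PBS with 0.5% NP-40 at 4°C, and soluble protein was the supernatant after 21,000xg for 90 min, measured by TMTpro 16plex LC-MS/MS with channel sums equalised. Thermal stability values, relative to control samples and from duplicates, are log2 fold changes.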

UniProt Q9C0B7, sequence (Q9C0B7 whole entry, looked up): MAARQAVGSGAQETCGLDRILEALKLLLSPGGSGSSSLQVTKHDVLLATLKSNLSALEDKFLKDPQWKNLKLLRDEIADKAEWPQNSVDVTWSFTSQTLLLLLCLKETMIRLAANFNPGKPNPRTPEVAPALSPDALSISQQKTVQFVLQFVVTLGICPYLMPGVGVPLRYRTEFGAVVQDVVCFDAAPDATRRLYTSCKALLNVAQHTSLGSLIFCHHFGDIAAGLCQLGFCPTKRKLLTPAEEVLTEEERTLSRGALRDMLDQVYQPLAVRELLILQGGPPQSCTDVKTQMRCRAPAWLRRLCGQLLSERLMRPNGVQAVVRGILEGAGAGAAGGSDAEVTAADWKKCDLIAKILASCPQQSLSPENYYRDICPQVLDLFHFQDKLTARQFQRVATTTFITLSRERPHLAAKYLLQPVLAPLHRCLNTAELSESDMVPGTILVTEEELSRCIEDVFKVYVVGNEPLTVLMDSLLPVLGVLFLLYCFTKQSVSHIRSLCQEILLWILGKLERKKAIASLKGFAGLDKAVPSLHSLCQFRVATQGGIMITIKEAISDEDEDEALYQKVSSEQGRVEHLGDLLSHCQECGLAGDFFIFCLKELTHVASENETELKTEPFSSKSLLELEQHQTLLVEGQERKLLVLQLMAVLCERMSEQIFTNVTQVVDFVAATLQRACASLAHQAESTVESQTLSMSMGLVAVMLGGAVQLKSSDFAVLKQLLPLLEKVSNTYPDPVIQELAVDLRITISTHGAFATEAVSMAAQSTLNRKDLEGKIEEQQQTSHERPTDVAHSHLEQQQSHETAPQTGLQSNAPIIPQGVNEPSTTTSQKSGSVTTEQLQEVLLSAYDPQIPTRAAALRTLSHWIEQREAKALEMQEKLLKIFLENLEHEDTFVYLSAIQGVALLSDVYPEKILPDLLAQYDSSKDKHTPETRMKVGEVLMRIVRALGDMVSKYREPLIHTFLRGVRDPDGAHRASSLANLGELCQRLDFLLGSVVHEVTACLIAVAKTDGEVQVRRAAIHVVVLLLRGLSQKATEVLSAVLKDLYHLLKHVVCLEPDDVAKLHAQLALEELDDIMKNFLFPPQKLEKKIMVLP
UniProt Q9NYB0, sequence (Q9NYB0 whole entry, looked up): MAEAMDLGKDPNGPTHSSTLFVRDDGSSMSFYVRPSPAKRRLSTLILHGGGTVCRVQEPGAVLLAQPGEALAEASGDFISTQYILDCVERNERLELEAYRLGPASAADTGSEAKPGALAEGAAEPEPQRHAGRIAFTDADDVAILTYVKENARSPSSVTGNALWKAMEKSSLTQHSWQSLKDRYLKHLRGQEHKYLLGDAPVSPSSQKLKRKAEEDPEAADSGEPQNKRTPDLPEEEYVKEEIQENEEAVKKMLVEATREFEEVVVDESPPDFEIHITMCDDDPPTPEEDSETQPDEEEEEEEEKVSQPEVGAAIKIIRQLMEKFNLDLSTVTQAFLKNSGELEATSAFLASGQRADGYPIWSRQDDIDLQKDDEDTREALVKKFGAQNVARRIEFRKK
UniProt O00193, sequence (O00193 whole entry, looked up): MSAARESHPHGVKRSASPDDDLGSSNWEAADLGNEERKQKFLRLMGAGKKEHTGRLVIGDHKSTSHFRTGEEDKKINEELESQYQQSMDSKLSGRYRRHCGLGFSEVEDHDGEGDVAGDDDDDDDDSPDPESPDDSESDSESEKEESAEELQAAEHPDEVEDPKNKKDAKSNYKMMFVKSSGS
UniProt Q16385, sequence (Q16385 whole entry, looked up): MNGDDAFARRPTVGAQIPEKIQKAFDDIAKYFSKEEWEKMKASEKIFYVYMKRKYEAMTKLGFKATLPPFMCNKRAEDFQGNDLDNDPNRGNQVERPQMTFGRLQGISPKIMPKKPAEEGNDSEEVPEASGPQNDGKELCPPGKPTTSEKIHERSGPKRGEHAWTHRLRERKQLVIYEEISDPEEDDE
UniProt Q8TCT7, sequence (Q8TCT7 whole entry, looked up): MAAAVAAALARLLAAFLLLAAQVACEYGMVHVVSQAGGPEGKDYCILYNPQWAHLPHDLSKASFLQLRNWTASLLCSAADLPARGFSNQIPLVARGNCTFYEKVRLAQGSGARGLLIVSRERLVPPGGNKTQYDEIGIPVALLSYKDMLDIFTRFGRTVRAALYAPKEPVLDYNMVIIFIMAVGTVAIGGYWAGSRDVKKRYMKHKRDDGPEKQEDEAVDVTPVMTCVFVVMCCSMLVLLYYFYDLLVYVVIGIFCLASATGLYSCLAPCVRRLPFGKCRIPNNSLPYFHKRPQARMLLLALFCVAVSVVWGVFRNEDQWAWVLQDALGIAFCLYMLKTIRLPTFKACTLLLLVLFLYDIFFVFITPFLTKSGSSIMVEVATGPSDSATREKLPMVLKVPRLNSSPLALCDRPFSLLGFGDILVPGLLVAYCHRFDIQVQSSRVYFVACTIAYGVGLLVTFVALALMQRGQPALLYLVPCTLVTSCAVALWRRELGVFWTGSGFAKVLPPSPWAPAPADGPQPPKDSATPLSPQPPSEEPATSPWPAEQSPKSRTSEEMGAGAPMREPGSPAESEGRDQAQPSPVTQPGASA
UniProt Q9H5Q4, sequence (Q9H5Q4 whole entry, looked up): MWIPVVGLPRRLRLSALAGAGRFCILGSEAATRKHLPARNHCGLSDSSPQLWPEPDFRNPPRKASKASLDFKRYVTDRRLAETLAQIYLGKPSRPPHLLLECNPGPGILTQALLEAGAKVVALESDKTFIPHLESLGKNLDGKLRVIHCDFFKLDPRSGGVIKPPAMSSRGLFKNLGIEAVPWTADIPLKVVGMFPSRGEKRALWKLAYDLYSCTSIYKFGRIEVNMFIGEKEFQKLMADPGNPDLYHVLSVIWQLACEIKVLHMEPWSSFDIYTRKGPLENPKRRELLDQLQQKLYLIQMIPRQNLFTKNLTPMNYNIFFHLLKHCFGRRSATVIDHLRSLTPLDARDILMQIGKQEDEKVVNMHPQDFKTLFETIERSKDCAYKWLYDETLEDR
UniProt Q13428, sequence (Q13428 whole entry, looked up): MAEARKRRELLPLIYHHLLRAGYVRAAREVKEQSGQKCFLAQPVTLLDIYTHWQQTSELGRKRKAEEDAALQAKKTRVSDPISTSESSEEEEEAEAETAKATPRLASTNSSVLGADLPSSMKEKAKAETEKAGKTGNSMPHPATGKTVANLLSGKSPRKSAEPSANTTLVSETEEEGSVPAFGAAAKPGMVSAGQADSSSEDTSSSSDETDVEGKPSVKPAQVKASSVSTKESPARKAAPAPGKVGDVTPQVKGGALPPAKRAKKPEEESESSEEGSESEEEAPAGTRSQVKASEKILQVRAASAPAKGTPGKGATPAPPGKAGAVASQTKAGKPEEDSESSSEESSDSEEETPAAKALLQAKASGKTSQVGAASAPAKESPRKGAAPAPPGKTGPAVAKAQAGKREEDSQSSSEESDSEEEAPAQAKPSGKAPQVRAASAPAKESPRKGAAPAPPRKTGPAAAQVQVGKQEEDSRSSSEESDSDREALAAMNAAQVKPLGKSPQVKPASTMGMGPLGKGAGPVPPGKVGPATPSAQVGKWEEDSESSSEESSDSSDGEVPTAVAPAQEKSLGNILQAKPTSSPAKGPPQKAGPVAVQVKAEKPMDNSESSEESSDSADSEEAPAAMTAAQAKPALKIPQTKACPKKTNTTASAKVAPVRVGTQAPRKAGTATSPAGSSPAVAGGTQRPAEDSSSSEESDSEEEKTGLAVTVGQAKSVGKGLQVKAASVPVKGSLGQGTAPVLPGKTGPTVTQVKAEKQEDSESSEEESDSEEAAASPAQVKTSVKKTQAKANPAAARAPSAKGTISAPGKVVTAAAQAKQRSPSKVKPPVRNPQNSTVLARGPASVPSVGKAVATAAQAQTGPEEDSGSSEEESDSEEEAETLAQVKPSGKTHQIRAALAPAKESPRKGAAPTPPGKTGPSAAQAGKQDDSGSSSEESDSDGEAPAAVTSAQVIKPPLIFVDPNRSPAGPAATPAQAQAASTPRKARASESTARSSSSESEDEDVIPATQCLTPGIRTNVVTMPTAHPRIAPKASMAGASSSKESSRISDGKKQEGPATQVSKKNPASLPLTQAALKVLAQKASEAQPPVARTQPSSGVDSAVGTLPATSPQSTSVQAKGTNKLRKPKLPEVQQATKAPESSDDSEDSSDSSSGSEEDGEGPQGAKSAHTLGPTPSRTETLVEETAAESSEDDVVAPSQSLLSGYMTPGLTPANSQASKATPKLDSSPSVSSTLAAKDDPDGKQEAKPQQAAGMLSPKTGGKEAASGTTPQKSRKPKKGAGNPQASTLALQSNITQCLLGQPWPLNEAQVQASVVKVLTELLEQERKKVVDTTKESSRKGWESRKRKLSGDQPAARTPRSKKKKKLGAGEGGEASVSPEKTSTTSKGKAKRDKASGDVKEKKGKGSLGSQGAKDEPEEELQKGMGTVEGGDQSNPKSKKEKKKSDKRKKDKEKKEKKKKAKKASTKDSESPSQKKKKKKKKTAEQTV
UniProt P51687, sequence (P51687 whole entry, looked up): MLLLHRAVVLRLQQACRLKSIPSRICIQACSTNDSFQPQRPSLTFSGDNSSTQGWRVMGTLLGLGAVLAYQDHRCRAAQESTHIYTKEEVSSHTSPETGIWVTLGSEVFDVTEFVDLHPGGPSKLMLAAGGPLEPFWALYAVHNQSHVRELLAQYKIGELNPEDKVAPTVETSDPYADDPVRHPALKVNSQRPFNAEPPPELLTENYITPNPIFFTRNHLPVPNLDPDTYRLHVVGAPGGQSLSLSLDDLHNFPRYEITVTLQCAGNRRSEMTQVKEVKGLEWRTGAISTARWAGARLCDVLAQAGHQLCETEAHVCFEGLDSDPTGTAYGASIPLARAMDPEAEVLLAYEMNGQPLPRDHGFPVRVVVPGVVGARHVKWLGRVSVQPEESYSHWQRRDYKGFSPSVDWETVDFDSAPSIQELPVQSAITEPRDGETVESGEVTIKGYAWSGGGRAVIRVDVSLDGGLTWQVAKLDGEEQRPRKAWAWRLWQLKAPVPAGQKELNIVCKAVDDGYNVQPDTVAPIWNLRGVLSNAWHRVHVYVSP

log2 fold change, inactive:
TBC1D23 (UniProt Q9NUY8) -0.032
TFB2M (UniProt Q9H5Q4) -0.022
TGFBRAP1 (UniProt Q8WUH2) 0.194
SNX9 (UniProt Q9Y5X1) -0.006
THRAP3 (UniProt Q9Y2W1) -0.097
SRRM2 (UniProt Q9UQ35) -0.044
SSX2 (UniProt Q16385) -0.032
SMAP (UniProt O00193) -0.012
SMARCA5 (UniProt O60264) 0.052
SPAG9 (UniProt O60271) -0.016
SURF1 (UniProt Q15526) 0.056
TANGO6 (UniProt Q9C0B7) 0.025
SYNE1 (UniProt Q8NF91) 0.058
STAM2 (UniProt O75886) 0.002
SRSF2 (UniProt Q01130) -0.038
SMAD9 (UniProt O15198) -0.111
SPPL2B (UniProt Q8TCT7) 0.003
SUOX (UniProt P51687) -0.112
SPART (UniProt Q8N0X7) -0.008
TLK1 (UniProt Q9UKI8) 0.01
STXBP5 (UniProt Q5T5C0) 0.036
TCOF1 isoform 4 (UniProt Q13428) -0.024
TERF2IP (UniProt Q9NYB0) -0.038
